Experimental data reported in article PMC11102866, “Nucleosome-bound NR5A2 structure reveals pioneer factor mechanism by DNA minor groove anchor competition”.

Assays:
[1] = molecular target: NR5A2 wild type;histone octamer (Homo sapiens;, UniProt O00482;C0HKE1;Q6ZWY9;P84244;P62806 1-541;2-130;2-126;2-136;2-103, |); assay: SeEN-seq (EMSA of nucleosome library followed by sequencing); 0.8 uM human NR5A2; 20 mM Tris-HCl pH 7.5, 120 mM NaCl, 1 mM MgCl2, 10 uM ZnCl2, 1 mM DTT, 100 ug/ml BSA, room temperature, 30 min; 0.1 uM nucleosome library; high values mean tight binding
[2] = molecular target: mouse Nr5a2 wild type;histone octamer (Mus musculus;, UniProt P45448;C0HKE1;Q6ZWY9;P84244;P62806 1-560;2-130;2-126;2-136;2-103, |); assay: SeEN-seq (EMSA of nucleosome library followed by sequencing); 1.2 uM mouse Nr5a2; 20 mM Tris-HCl pH 7.5, 120 mM NaCl, 1 mM MgCl2, 10 uM ZnCl2, 1 mM DTT, 100 ug/ml BSA, room temperature, 30 min; 0.1 uM nucleosome library; high values mean tight binding

Binder	binding signal [1]	binding signal [2]
84 (nucleosome, reconstituted with mouse histones H2A, H2B, H3.3 and H4) DNA 1: ATCCTGGAGAATCCCGGTGCCGAGGCCGCTCAATTGGTCGTAGACAGCTCTAGCACCGCTTAAACGCACGTACGCGCTGTCCCCCGTCAAGGCCACGCCAAGGGGATTACTCCCTAGTCTCCAGGCACGTGTCAGATATATACATCCTGTGAT DNA 2: ATCACAGGATGTATATATCTGACACGTGCCTGGAGACTAGGGAGTAATCCCCTTGGCGTGGCCTTGACGGGGGACAGCGCGTACGTGCGTTTAAGCGGTGCTAGAGCTGTCTACGACCAATTGAGCGGCCTCGGCACCGGGATTCTCCAGGAT	0.634 log2 enrichment (bound/unbound, relative to Widom 601)	0.756 log2 enrichment (bound/unbound, relative to Widom 601)
85 (nucleosome, reconstituted with mouse histones H2A, H2B, H3.3 and H4) DNA 1: ATCCTGGAGAATCCCGGTGCCGAGGCCGCTCAATTGGTCGTAGACAGCTCTAGCACCGCTTAAACGCACGTACGCGCTGTCCCCCGCTCAAGGCCAGCCAAGGGGATTACTCCCTAGTCTCCAGGCACGTGTCAGATATATACATCCTGTGAT DNA 2: ATCACAGGATGTATATATCTGACACGTGCCTGGAGACTAGGGAGTAATCCCCTTGGCTGGCCTTGAGCGGGGGACAGCGCGTACGTGCGTTTAAGCGGTGCTAGAGCTGTCTACGACCAATTGAGCGGCCTCGGCACCGGGATTCTCCAGGAT	0.756 log2 enrichment (bound/unbound, relative to Widom 601)	0.748 log2 enrichment (bound/unbound, relative to Widom 601)
76 (nucleosome, reconstituted with mouse histones H2A, H2B, H3.3 and H4) DNA 1: ATCCTGGAGAATCCCGGTGCCGAGGCCGCTCAATTGGTCGTAGACAGCTCTAGCACCGCTTAAACGCACGTACGCGCTTCAAGGCCAGTTTTAACCGCCAAGGGGATTACTCCCTAGTCTCCAGGCACGTGTCAGATATATACATCCTGTGAT DNA 2: ATCACAGGATGTATATATCTGACACGTGCCTGGAGACTAGGGAGTAATCCCCTTGGCGGTTAAAACTGGCCTTGAAGCGCGTACGTGCGTTTAAGCGGTGCTAGAGCTGTCTACGACCAATTGAGCGGCCTCGGCACCGGGATTCTCCAGGAT	1.83 log2 enrichment (bound/unbound, relative to Widom 601)	2.16 log2 enrichment (bound/unbound, relative to Widom 601)
77 (nucleosome, reconstituted with mouse histones H2A, H2B, H3.3 and H4) DNA 1: ATCCTGGAGAATCCCGGTGCCGAGGCCGCTCAATTGGTCGTAGACAGCTCTAGCACCGCTTAAACGCACGTACGCGCTGTCAAGGCCATTTTAACCGCCAAGGGGATTACTCCCTAGTCTCCAGGCACGTGTCAGATATATACATCCTGTGAT DNA 2: ATCACAGGATGTATATATCTGACACGTGCCTGGAGACTAGGGAGTAATCCCCTTGGCGGTTAAAATGGCCTTGACAGCGCGTACGTGCGTTTAAGCGGTGCTAGAGCTGTCTACGACCAATTGAGCGGCCTCGGCACCGGGATTCTCCAGGAT	1.48 log2 enrichment (bound/unbound, relative to Widom 601)	1.71 log2 enrichment (bound/unbound, relative to Widom 601)
78 (nucleosome, reconstituted with mouse histones H2A, H2B, H3.3 and H4) DNA 1: ATCCTGGAGAATCCCGGTGCCGAGGCCGCTCAATTGGTCGTAGACAGCTCTAGCACCGCTTAAACGCACGTACGCGCTGTTCAAGGCCATTTAACCGCCAAGGGGATTACTCCCTAGTCTCCAGGCACGTGTCAGATATATACATCCTGTGAT DNA 2: ATCACAGGATGTATATATCTGACACGTGCCTGGAGACTAGGGAGTAATCCCCTTGGCGGTTAAATGGCCTTGAACAGCGCGTACGTGCGTTTAAGCGGTGCTAGAGCTGTCTACGACCAATTGAGCGGCCTCGGCACCGGGATTCTCCAGGAT	1.77 log2 enrichment (bound/unbound, relative to Widom 601)	2.13 log2 enrichment (bound/unbound, relative to Widom 601)
79 (nucleosome, reconstituted with mouse histones H2A, H2B, H3.3 and H4) DNA 1: ATCCTGGAGAATCCCGGTGCCGAGGCCGCTCAATTGGTCGTAGACAGCTCTAGCACCGCTTAAACGCACGTACGCGCTGTCTCAAGGCCATTAACCGCCAAGGGGATTACTCCCTAGTCTCCAGGCACGTGTCAGATATATACATCCTGTGAT DNA 2: ATCACAGGATGTATATATCTGACACGTGCCTGGAGACTAGGGAGTAATCCCCTTGGCGGTTAATGGCCTTGAGACAGCGCGTACGTGCGTTTAAGCGGTGCTAGAGCTGTCTACGACCAATTGAGCGGCCTCGGCACCGGGATTCTCCAGGAT	1.33 log2 enrichment (bound/unbound, relative to Widom 601)	1.29 log2 enrichment (bound/unbound, relative to Widom 601)
80 (nucleosome, reconstituted with mouse histones H2A, H2B, H3.3 and H4) DNA 1: ATCCTGGAGAATCCCGGTGCCGAGGCCGCTCAATTGGTCGTAGACAGCTCTAGCACCGCTTAAACGCACGTACGCGCTGTCCTCAAGGCCATAACCGCCAAGGGGATTACTCCCTAGTCTCCAGGCACGTGTCAGATATATACATCCTGTGAT DNA 2: ATCACAGGATGTATATATCTGACACGTGCCTGGAGACTAGGGAGTAATCCCCTTGGCGGTTATGGCCTTGAGGACAGCGCGTACGTGCGTTTAAGCGGTGCTAGAGCTGTCTACGACCAATTGAGCGGCCTCGGCACCGGGATTCTCCAGGAT	0.765 log2 enrichment (bound/unbound, relative to Widom 601)	0.924 log2 enrichment (bound/unbound, relative to Widom 601)
83 (nucleosome, reconstituted with mouse histones H2A, H2B, H3.3 and H4) DNA 1: ATCCTGGAGAATCCCGGTGCCGAGGCCGCTCAATTGGTCGTAGACAGCTCTAGCACCGCTTAAACGCACGTACGCGCTGTCCCCCTCAAGGCCACCGCCAAGGGGATTACTCCCTAGTCTCCAGGCACGTGTCAGATATATACATCCTGTGAT DNA 2: ATCACAGGATGTATATATCTGACACGTGCCTGGAGACTAGGGAGTAATCCCCTTGGCGGTGGCCTTGAGGGGGACAGCGCGTACGTGCGTTTAAGCGGTGCTAGAGCTGTCTACGACCAATTGAGCGGCCTCGGCACCGGGATTCTCCAGGAT	0.795 log2 enrichment (bound/unbound, relative to Widom 601)	0.693 log2 enrichment (bound/unbound, relative to Widom 601)
10 (nucleosome, reconstituted with mouse histones H2A, H2B, H3.3 and H4) DNA 1: ATCCTGGAGAATTCAAGGCCAGAGGCCGCTCAATTGGTCGTAGACAGCTCTAGCACCGCTTAAACGCACGTACGCGCTGTCCCCCGCGTTTTAACCGCCAAGGGGATTACTCCCTAGTCTCCAGGCACGTGTCAGATATATACATCCTGTGAT DNA 2: ATCACAGGATGTATATATCTGACACGTGCCTGGAGACTAGGGAGTAATCCCCTTGGCGGTTAAAACGCGGGGGACAGCGCGTACGTGCGTTTAAGCGGTGCTAGAGCTGTCTACGACCAATTGAGCGGCCTCTGGCCTTGAATTCTCCAGGAT	5.16 log2 enrichment (bound/unbound, relative to Widom 601)	4.92 log2 enrichment (bound/unbound, relative to Widom 601)
74 (nucleosome, reconstituted with mouse histones H2A, H2B, H3.3 and H4) DNA 1: ATCCTGGAGAATCCCGGTGCCGAGGCCGCTCAATTGGTCGTAGACAGCTCTAGCACCGCTTAAACGCACGTACGCGTCAAGGCCAGCGTTTTAACCGCCAAGGGGATTACTCCCTAGTCTCCAGGCACGTGTCAGATATATACATCCTGTGAT DNA 2: ATCACAGGATGTATATATCTGACACGTGCCTGGAGACTAGGGAGTAATCCCCTTGGCGGTTAAAACGCTGGCCTTGACGCGTACGTGCGTTTAAGCGGTGCTAGAGCTGTCTACGACCAATTGAGCGGCCTCGGCACCGGGATTCTCCAGGAT	1.21 log2 enrichment (bound/unbound, relative to Widom 601)	1.39 log2 enrichment (bound/unbound, relative to Widom 601)
75 (nucleosome, reconstituted with mouse histones H2A, H2B, H3.3 and H4) DNA 1: ATCCTGGAGAATCCCGGTGCCGAGGCCGCTCAATTGGTCGTAGACAGCTCTAGCACCGCTTAAACGCACGTACGCGCTCAAGGCCACGTTTTAACCGCCAAGGGGATTACTCCCTAGTCTCCAGGCACGTGTCAGATATATACATCCTGTGAT DNA 2: ATCACAGGATGTATATATCTGACACGTGCCTGGAGACTAGGGAGTAATCCCCTTGGCGGTTAAAACGTGGCCTTGAGCGCGTACGTGCGTTTAAGCGGTGCTAGAGCTGTCTACGACCAATTGAGCGGCCTCGGCACCGGGATTCTCCAGGAT	1.29 log2 enrichment (bound/unbound, relative to Widom 601)	1.36 log2 enrichment (bound/unbound, relative to Widom 601)
81 (nucleosome, reconstituted with mouse histones H2A, H2B, H3.3 and H4) DNA 1: ATCCTGGAGAATCCCGGTGCCGAGGCCGCTCAATTGGTCGTAGACAGCTCTAGCACCGCTTAAACGCACGTACGCGCTGTCCCTCAAGGCCAAACCGCCAAGGGGATTACTCCCTAGTCTCCAGGCACGTGTCAGATATATACATCCTGTGAT DNA 2: ATCACAGGATGTATATATCTGACACGTGCCTGGAGACTAGGGAGTAATCCCCTTGGCGGTTTGGCCTTGAGGGACAGCGCGTACGTGCGTTTAAGCGGTGCTAGAGCTGTCTACGACCAATTGAGCGGCCTCGGCACCGGGATTCTCCAGGAT	0.772 log2 enrichment (bound/unbound, relative to Widom 601)	0.954 log2 enrichment (bound/unbound, relative to Widom 601)
86 (nucleosome, reconstituted with mouse histones H2A, H2B, H3.3 and H4) DNA 1: ATCCTGGAGAATCCCGGTGCCGAGGCCGCTCAATTGGTCGTAGACAGCTCTAGCACCGCTTAAACGCACGTACGCGCTGTCCCCCGCGTCAAGGCCACCAAGGGGATTACTCCCTAGTCTCCAGGCACGTGTCAGATATATACATCCTGTGAT DNA 2: ATCACAGGATGTATATATCTGACACGTGCCTGGAGACTAGGGAGTAATCCCCTTGGTGGCCTTGACGCGGGGGACAGCGCGTACGTGCGTTTAAGCGGTGCTAGAGCTGTCTACGACCAATTGAGCGGCCTCGGCACCGGGATTCTCCAGGAT	0.668 log2 enrichment (bound/unbound, relative to Widom 601)	0.515 log2 enrichment (bound/unbound, relative to Widom 601)
87 (nucleosome, reconstituted with mouse histones H2A, H2B, H3.3 and H4) DNA 1: ATCCTGGAGAATCCCGGTGCCGAGGCCGCTCAATTGGTCGTAGACAGCTCTAGCACCGCTTAAACGCACGTACGCGCTGTCCCCCGCGTTCAAGGCCACAAGGGGATTACTCCCTAGTCTCCAGGCACGTGTCAGATATATACATCCTGTGAT DNA 2: ATCACAGGATGTATATATCTGACACGTGCCTGGAGACTAGGGAGTAATCCCCTTGTGGCCTTGAACGCGGGGGACAGCGCGTACGTGCGTTTAAGCGGTGCTAGAGCTGTCTACGACCAATTGAGCGGCCTCGGCACCGGGATTCTCCAGGAT	0.601 log2 enrichment (bound/unbound, relative to Widom 601)	0.435 log2 enrichment (bound/unbound, relative to Widom 601)
82 (nucleosome, reconstituted with mouse histones H2A, H2B, H3.3 and H4) DNA 1: ATCCTGGAGAATCCCGGTGCCGAGGCCGCTCAATTGGTCGTAGACAGCTCTAGCACCGCTTAAACGCACGTACGCGCTGTCCCCTCAAGGCCAACCGCCAAGGGGATTACTCCCTAGTCTCCAGGCACGTGTCAGATATATACATCCTGTGAT DNA 2: ATCACAGGATGTATATATCTGACACGTGCCTGGAGACTAGGGAGTAATCCCCTTGGCGGTTGGCCTTGAGGGGACAGCGCGTACGTGCGTTTAAGCGGTGCTAGAGCTGTCTACGACCAATTGAGCGGCCTCGGCACCGGGATTCTCCAGGAT	0.634 log2 enrichment (bound/unbound, relative to Widom 601)	0.729 log2 enrichment (bound/unbound, relative to Widom 601)
